PubChem BioAssay (NCI)
Compounds without any hit were thinned out: in the full panel of roughly 83,000, 20% have a hit.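 How to read the values: 0–100, growth inhibition (40 = 60% inhibited); 0, no net growth; -100 to 0, cell death (-40 = 40% of starting cells died; -100 = all dead).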 Values without a mark were called inactive. Active and inactive are the calls of the source. Rule for the calls: active = growth percent below 10; inactive = the rest.

What was measured:
Experiment in all cases: NCI-60 one-dose screen, 48 h (100 = growth as untreated, 0 = no growth, -100 = all killed)
Conditions in all cases: 10 µM unless noted
[1] = system: NCI-H23 lung
[2] = system: NCI-H226 lung
[3] = system: NCI-H322M lung
[4] = system: HOP-62 NSCLC
[5] = system: NCI-H460 lung
[6] = system: NCI-H522 lung
[7] = system: A549/ATCC NSCLC
[8] = system: 786-0 renal
[9] = system: COLO 205 colon
[10] = system: DU-145 prostate

`COC(=O)CCC1=C(CC(=O)OC)C(C)=N/C1=C\c1[nH]c(-c2ccc[nH]2)cc1OC` gave a growth [1] of 49.4%, a growth [2] of 54.5% and a growth [3] of 53.3%. The growth [4] was 46.1%, the growth [5] was 19.1% and the growth [6] was -7% (active). The growth [7] was 18%, the growth [8] was 50.2% and the growth [9] was 30.5%. The growth [10] was 36.9%.
Compound `CC1=CSC2=NCCN12` has a growth [1] of 104%, a growth [2] of 112% and a growth [3] of 118%. The growth [4] was 108%, the growth [5] was 109% and the growth [6] was 100%. It also gave a growth [7] of 105%, a growth [8] of 104% and a growth [9] of 107%. For the same compound, the growth [10] was 108%.
Work on `CN(CCOc1ccc(CC2SC(=O)NC2=O)cc1)c1ccccn1` (stereo not given) yielded a growth [1] of 99.7%, a growth [2] of 98.9% and a growth [3] of 95.3%. It also gave a growth [4] of 94.3%, a growth [5] of 102% and a growth [6] of 95.9%. For the same compound, the growth [7] was 99.2%, the growth [8] was 108% and the growth [9] was 82.7%. It also gave a growth [10] of 107%.
For `c1cnc2ccc3ncccc3c2c1`, the growth [1] was 118%, the growth [2] was 105% and the growth [3] was 117%. The growth [4] was 82.6%, the growth [5] was 105% and the growth [6] was 84.6%. The growth [7] was 90.2%, the growth [8] was 103% and the growth [9] was 109%. The growth [10] was 117%.
In the case of `COc1ccc2c(c1)C(=O)c1c-2c(=O)n(CCCCCCC(=O)NO)c2ccccc12`, the growth [1] is reported as -41.9% (active), the growth [2] is reported as 1.93% (active) and the growth [3] is reported as -3.32% (active). The growth [4] was -3.67% (active), the growth [5] was 3.19% (active) and the growth [6] was 4.79% (active). For the same compound, the growth [7] was -10.4% (active), the growth [8] was -3.09% (active) and the growth [9] was -39.3% (active). For the same compound, the growth [10] was 9.94% (active).
For `COc1cccc2c1O/C(=C\c1c([N+](=O)[O-])ncn1C)C2=O`, the growth [1] was 99.8%, the growth [2] was 96.9% and the growth [3] was 84.7%. It also gave a growth [4] of 105%, a growth [5] of 109% and a growth [6] of 84.3%. It also gave a growth [7] of 99.8%, a growth [8] of 96.1% and a growth [9] of 109%. It also gave a growth [10] of 102%.
In the case of `COC(=O)CCC1=C(C)C(C)=N/C1=C\c1[nH]c(-c2ccc[nH]2)cc1OC`, the growth [1] is reported as 0.999% (active), the growth [2] is reported as 20.7% and the growth [3] is reported as 12.1%. The growth [4] was -3.16% (active), the growth [5] was 0.969% (active) and the growth [6] was -62.7% (active). The growth [7] was 11.1%, the growth [8] was 10.1% and the growth [9] was 12.9%. The growth [10] was 9.9% (active).
With `Cc1ccc(NC(=O)Nc2ccc(-c3cccnc3)cc2N2CCC(CO)CC2)cc1` the growth [1] was 4.01% (active), the growth [2] was 54% and the growth [3] was 34.3%. The growth [4] was 24.9%, the growth [5] was 29.1% and the growth [6] was 9.32% (active). The growth [7] was 7.01% (active), the growth [8] was -8.69% (active) and the growth [9] was 31.5%. The growth [10] was 29.8%.
With `C[C@]12CC[C@@H]3c4ccc(O)c([N+](=O)[O-])c4CC[C@H]3[C@@H]1CC[C@@H]2NS(=O)(=O)c1cccc(Br)c1` the growth [1] was 28%, the growth [2] was 62.4% and the growth [3] was 53.8%. The growth [4] was 78.3%, the growth [5] was 20% and the growth [6] was -50.4% (active). It also gave a growth [7] of 19%, a growth [8] of 42.8% and a growth [9] of 101%. For the same compound, the growth [10] was 52.7%.
`COc1cc(C2CC(=O)Nc3c2cc(Br)c2ccccc32)cc(Br)c1OC` (stereo not given) gave a growth [1] of 58.8%, a growth [2] of 27.1% and a growth [3] of 40.7%. For the same compound, the growth [4] was 24%, the growth [5] was 10.9% and the growth [6] was 21.3%. For the same compound, the growth [7] was 3.52% (active), the growth [8] was 0.846% (active) and the growth [9] was 37.1%. It also gave a growth [10] of 64.7%.
In the case of `Cc1nn(-c2ccc(Br)cc2)c2nc3c(nc12)C(=O)C(=O)c1ccccc1-3`, the growth [1] is reported as 87.2%, the growth [2] is reported as 96.9% and the growth [3] is reported as 104%. For the same compound, the growth [4] was 91.7%, the growth [5] was 97.3% and the growth [6] was 98.3%. For the same compound, the growth [7] was 100%, the growth [8] was 102% and the growth [9] was 89.6%. It also gave a growth [10] of 124%.
`CCN1C[C@@H](C)n2c(c(O)c3c(=O)n(Cc4ccc(F)c(Cl)c4)nc(C(=O)NC)c32)C1=O` gave a growth [1] of 11.3%, a growth [2] of 26.4% and a growth [3] of 18.4%. For the same compound, the growth [4] was 26%, the growth [5] was 15.2% and the growth [6] was 69.3%. It also gave a growth [7] of 11%, a growth [8] of 18.4% and a growth [9] of 101%. It also gave a growth [10] of 22.6%.
In the case of `C=C1CC[C@@H]2[C@](C)(COC(C)=O)[C@H](OC(C)=O)CC[C@@]2(C)[C@@H]1CC(Nc1ccc(S(=O)(=O)Nc2cc(C)on2)cc1)C1=CCOC1=O` (stereo not given in full), the growth [1] is reported as 71%, the growth [2] is reported as 79.5% and the growth [3] is reported as 80.4%. For the same compound, the growth [4] was 60.2%, the growth [5] was 79.5% and the growth [6] was -20.2% (active). It also gave a growth [7] of 72.2%, a growth [8] of 89.8% and a growth [9] of 29%. The growth [10] was 71.1%.
In the case of `CCOC(=O)c1c(C)c(C(=O)OCC)n(C)c1C`, the growth [1] is reported as 121%, the growth [2] is reported as 66.6% and the growth [3] is reported as 85.4%. It also gave a growth [4] of 74.4%, a growth [5] of 117% and a growth [6] of 102%. It also gave a growth [7] of 91.7%, a growth [8] of 92.5% and a growth [9] of 141%. For the same compound, the growth [10] was 99%.
Work on `O=C1CC(=O)N(c2ccccc2)O1` yielded a growth [1] of 108%, a growth [2] of 91.2% and a growth [3] of 108%. The growth [4] was 92.3%, the growth [5] was 111% and the growth [6] was 95.6%. It also gave a growth [7] of 107%, a growth [8] of 105% and a growth [9] of 92.3%. It also gave a growth [10] of 105%.
With `CCC[C@H](N[C@@H](C)C(=O)N1[C@H](C(=O)O)C[C@@H]2CCCC[C@@H]21)C(=O)OCC` the growth [1] was 94.2%, the growth [2] was 105% and the growth [3] was 103%. For the same compound, the growth [4] was 123%, the growth [5] was 116% and the growth [6] was 102%. It also gave a growth [7] of 91.4%, a growth [8] of 103% and a growth [9] of 111%. The growth [10] was 111%.
For `O[C@@H]1Cc2ccc3ccccc3c2N[C@H](c2ccoc2)C1`, the growth [1] was 96.6%, the growth [2] was 93.5% and the growth [3] was 112%. The growth [4] was 98.8%, the growth [5] was 116% and the growth [6] was 94.8%. For the same compound, the growth [7] was 100%, the growth [8] was 108% and the growth [9] was 107%. The growth [10] was 112%.
With `Cn1c(=O)c2c(nc(Br)n2CCC(=O)Nc2ccc(F)cc2)n(C)c1=O` the growth [1] was 101%, the growth [2] was 101% and the growth [3] was 106%. For the same compound, the growth [4] was 92.4%, the growth [5] was 109% and the growth [6] was 87.9%. The growth [7] was 85.2%, the growth [8] was 100% and the growth [9] was 112%. It also gave a growth [10] of 118%.
With `CCCCCCCCCCCCCCCCN=C(CC(=O)O)C(=O)O` the growth [1] was 103%, the growth [2] was 99.4% and the growth [3] was 91.7%. For the same compound, the growth [4] was 106%, the growth [5] was 82.7% and the growth [6] was 87.5%. It also gave a growth [7] of 96.1%, a growth [8] of 95.4% and a growth [9] of 97.9%. For the same compound, the growth [10] was 78.8%.
Work on `Cc1ccccc1NC(=O)c1cc2ccccc2cc1O` yielded a growth [1] of 10.9%, a growth [2] of 77.1% and a growth [3] of 24.6%. For the same compound, the growth [4] was 39.2%, the growth [5] was 38% and the growth [6] was 12.2%. The growth [7] was 39.3%, the growth [8] was 54.9% and the growth [9] was 119%. The growth [10] was 20.2%.
In the case of `COC(=O)CC1=C(C)/C(=C/c2[nH]c(-c3ccc[nH]3)cc2OC)N=C1C`, the growth [1] is reported as 6.26% (active), the growth [2] is reported as 24.6% and the growth [3] is reported as 18.2%. For the same compound, the growth [4] was -10.9% (active), the growth [5] was 4.72% (active) and the growth [6] was -74.8% (active). The growth [7] was 9.1% (active), the growth [8] was -2.31% (active) and the growth [9] was 9.09% (active). For the same compound, the growth [10] was 24.2%.
`CCCn1cnc2c1c(=O)n(CCCCC(C)=O)c(=O)n2C` was tested, and the growth [1] was 105%, the growth [2] was 100% and the growth [3] was 97.4%. For the same compound, the growth [4] was 101%, the growth [5] was 103% and the growth [6] was 113%. It also gave a growth [7] of 95.8%, a growth [8] of 104% and a growth [9] of 104%. The growth [10] was 118%.
Work on `CCOC(=O)C1=C(COCCN)NC(C)=C(C(=O)OC)C1c1ccccc1Cl` (stereo not given) yielded a growth [1] of 83.7%, a growth [2] of 91.9% and a growth [3] of 80.3%. The growth [4] was 89.7%, the growth [5] was 60.3% and the growth [6] was 73.3%. For the same compound, the growth [7] was 71.8%, the growth [8] was 70.1% and the growth [9] was -51.9% (active). The growth [10] was 98.6%.
With `CCCc1cccc(CCC)c1O` the growth [1] was 100%, the growth [2] was 106% and the growth [3] was 124%. For the same compound, the growth [4] was 106%, the growth [5] was 106% and the growth [6] was 89.9%. For the same compound, the growth [7] was 98.2%, the growth [8] was 110% and the growth [9] was 116%. It also gave a growth [10] of 120%.
In the case of `COc1ccc(COC(C)=O)cc1`, the growth [1] is reported as 113%, the growth [2] is reported as 104% and the growth [3] is reported as 112%. The growth [4] was 101%, the growth [5] was 111% and the growth [6] was 118%. It also gave a growth [7] of 100%, a growth [8] of 99.4% and a growth [9] of 127%. The growth [10] was 110%.
In the case of `O=C(/C(=C/c1cccc([N+](=O)[O-])c1)c1ccccc1)c1ccccc1`, the growth [1] is reported as 68%, the growth [2] is reported as 58.8% and the growth [3] is reported as 80.6%. It also gave a growth [4] of 91.2%, a growth [5] of 67.9% and a growth [6] of 43.8%. For the same compound, the growth [7] was 53.6%, the growth [8] was 68.4% and the growth [9] was 86.3%. For the same compound, the growth [10] was 19.8%.
With `COc1ccc(/C=C/C(=O)Nc2cccnc2Nc2ccc(F)cc2)cc1` the growth [1] was 93.6%, the growth [2] was 85.5% and the growth [3] was 101%. The growth [4] was 117%, the growth [5] was 108% and the growth [6] was 92.5%. For the same compound, the growth [7] was 84.6%, the growth [8] was 95.6% and the growth [9] was 109%. For the same compound, the growth [10] was 118%.
`CCCCCCCC/C=C/CCCCCCCC1=NC(C)(C)CN1CCO` showed a growth [1] of 47.1%, a growth [2] of 83.3% and a growth [3] of 50.8%. For the same compound, the growth [4] was 6.19% (active), the growth [5] was -39.5% (active) and the growth [6] was -45.2% (active). For the same compound, the growth [7] was 24.7%, the growth [8] was 32.3% and the growth [9] was -63.9% (active). For the same compound, the growth [10] was 64.5%.
